Experiments:
[1] = molecular target: Casein kinase I isoform gamma-2 (Homo sapiens) (UniProt P78368); details: at 1 µM
[2] = molecular target: Casein kinase I isoform gamma-3 (Homo sapiens) (UniProt Q9Y6M4); details: at 0.1 µM
[3] = molecular target: Casein kinase I isoform gamma-3 (Homo sapiens) (UniProt Q9Y6M4); details: at 1 µM
[4] = molecular target: Cyclin-dependent kinase 1 (Homo sapiens) (UniProt P06493); details: at 0.1 µM
[5] = molecular target: Cyclin-dependent kinase 1 (Homo sapiens) (UniProt P06493); details: at 1 µM
[6] = molecular target: Cyclin-dependent kinase 2 (Homo sapiens) (UniProt P24941); details: at 0.1 µM
[7] = molecular target: Cyclin-dependent kinase 2 (Homo sapiens) (UniProt P24941); details: at 1 µM
[8] = molecular target: Cyclin-dependent kinase 2 (Homo sapiens) (UniProt P24941); details: at 0.1 µM; remark: listed apart in the source
[9] = molecular target: Cyclin-dependent kinase 2 (Homo sapiens) (UniProt P24941); details: at 1 µM; remark: listed apart in the source
[10] = molecular target: CDK3/Cyclin E (Homo sapiens) (UniProt P24864+Q00526); details: at 0.1 µM;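 further: reported percentages are mean inhibition values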
Chain of CDK3/Cyclin E (Homo sapiens) (P24864 whole entry, looked up): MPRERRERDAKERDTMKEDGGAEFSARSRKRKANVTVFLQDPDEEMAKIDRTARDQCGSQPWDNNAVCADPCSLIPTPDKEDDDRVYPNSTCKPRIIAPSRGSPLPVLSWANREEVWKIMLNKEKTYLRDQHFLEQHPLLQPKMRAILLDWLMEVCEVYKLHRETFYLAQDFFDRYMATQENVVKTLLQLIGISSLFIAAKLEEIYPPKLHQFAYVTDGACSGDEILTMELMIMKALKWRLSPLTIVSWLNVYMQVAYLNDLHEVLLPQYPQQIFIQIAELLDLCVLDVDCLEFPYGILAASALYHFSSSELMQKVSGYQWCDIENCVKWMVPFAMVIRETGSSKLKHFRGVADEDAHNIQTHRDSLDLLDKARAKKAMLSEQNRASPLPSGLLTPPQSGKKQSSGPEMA
Chain of CDK3/Cyclin E (Homo sapiens) (Q00526 whole entry, looked up): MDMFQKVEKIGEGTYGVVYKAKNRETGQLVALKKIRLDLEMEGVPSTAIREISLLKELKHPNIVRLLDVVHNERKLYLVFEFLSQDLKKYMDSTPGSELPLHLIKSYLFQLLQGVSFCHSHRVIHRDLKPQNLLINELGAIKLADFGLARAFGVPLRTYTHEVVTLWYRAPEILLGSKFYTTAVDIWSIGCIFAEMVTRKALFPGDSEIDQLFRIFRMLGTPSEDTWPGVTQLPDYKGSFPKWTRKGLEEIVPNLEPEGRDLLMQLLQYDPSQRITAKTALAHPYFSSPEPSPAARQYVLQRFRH

Chain of Casein kinase I isoform gamma-3 (Homo sapiens) (Q9Y6M4 whole entry, looked up, canonical isoform): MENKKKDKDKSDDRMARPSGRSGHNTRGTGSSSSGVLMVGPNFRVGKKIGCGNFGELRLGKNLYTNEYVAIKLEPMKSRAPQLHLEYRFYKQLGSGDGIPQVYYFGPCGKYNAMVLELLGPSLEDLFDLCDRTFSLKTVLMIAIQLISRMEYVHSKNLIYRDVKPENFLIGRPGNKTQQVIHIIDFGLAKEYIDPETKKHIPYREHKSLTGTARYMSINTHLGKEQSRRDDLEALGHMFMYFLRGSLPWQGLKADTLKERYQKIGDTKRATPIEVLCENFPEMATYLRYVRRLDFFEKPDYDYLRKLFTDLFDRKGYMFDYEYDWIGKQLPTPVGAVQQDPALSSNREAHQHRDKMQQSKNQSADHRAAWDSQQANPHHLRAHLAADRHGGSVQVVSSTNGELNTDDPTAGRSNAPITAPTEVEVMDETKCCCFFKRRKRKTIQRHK
Chain of Casein kinase I isoform gamma-2 (Homo sapiens) (P78368 whole entry, looked up, canonical isoform): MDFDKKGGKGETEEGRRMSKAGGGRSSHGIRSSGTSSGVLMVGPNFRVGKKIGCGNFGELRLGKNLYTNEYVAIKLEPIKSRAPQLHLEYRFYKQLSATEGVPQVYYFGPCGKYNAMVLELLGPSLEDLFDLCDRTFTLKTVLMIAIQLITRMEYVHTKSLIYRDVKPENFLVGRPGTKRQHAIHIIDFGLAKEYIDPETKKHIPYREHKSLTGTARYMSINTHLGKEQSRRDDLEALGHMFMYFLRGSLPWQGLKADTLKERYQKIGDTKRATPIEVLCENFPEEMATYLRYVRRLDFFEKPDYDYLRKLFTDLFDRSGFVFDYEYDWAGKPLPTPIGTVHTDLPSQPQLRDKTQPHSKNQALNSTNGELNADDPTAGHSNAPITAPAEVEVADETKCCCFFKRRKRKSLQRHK
Chain of Cyclin-dependent kinase 1 (Homo sapiens) (P06493 whole entry, looked up): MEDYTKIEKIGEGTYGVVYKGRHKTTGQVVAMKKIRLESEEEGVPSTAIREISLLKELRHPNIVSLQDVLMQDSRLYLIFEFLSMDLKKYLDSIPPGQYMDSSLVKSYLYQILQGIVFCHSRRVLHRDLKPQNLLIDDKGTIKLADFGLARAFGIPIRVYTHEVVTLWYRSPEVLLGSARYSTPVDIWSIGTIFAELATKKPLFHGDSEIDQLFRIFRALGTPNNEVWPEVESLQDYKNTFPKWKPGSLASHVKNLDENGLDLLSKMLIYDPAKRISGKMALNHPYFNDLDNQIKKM

SMILES	inhibition [1] [%]	inhibition [2] [%]	inhibition [3] [%]	inhibition [4] [%]	inhibition [5] [%]	inhibition [6] [%]	inhibition [7] [%]	inhibition [8] [%]	inhibition [9] [%]	inhibition [10] [%]
NS(=O)(=O)c1ccc(N/N=C2\C(=O)Nc3ccc(-c4cnco4)cc32)cc1	0.36	-3.27	0.29	32.6	66.8	85.8	94.4	67.2	74.7	50
C[C@@H](Oc1cc(-n2cnc3ccc(OCC4CCN(C)CC4)cc32)sc1C(N)=O)c1ccccc1Cl	7.87	3.89	5.6	1.74	3.79	3.1	4.03	2.66	5.46	-2.62
COc1ccc(-c2ccc3c(NC(=O)C4CC4)n[nH]c3n2)cc1	1.22	1.89	2.61	0.44	4.03	1.61	10.7	1.4	4.59	2.19
Fc1ccc(-c2ncn(C3CCNCC3)c2-c2ccnc(Oc3ccc4c(c3)OCO4)n2)cc1	9.12	4.73	17.9	0.2	1.39	1.83	3.44	3.24	6.04	-0.22
O=C1NC(=O)C(c2cccc(Cl)c2)=C1Nc1ccc(Cl)c(C(=O)O)c1	3.4	1.59	0.02	0.24	2.57	2	9.11	1.73	1.86	3.54
CCc1ccc(Oc2nccc(-c3c(-c4ccc(F)cc4)ncn3C3CCNCC3)n2)cc1	11.5	6.23	30	2.36	2.02	3.63	2.75	2.03	2.75	-2.23
CNC(=O)c1cncc(/C=C/c2c(C)cccc2C)c1	-0.99	-1.38	-0.55	-3.38	1.17	-3.98	4.82	-1.1	-2.25	-0.48
COc1cc2ncn(-c3cc(OCc4cccs4)c(C(N)=O)s3)c2cc1OC	-1.86	-0.97	-0.06	-2.79	-0.17	-2.8	6.63	-0.55	4.77	1.28
NC(=O)c1cc(-c2ccc(F)cc2)cc(-c2ccncc2)c1N	6.08	4.13	2.66	0.65	0.73	2.41	-6.47	2.49	2.14	4.68
CN(C)c1ccc2c(c1)/C(=C/Nc1ccc(S(N)(=O)=O)cc1)C(=O)N2	1.27	0.48	0.92	6.23	33.9	21.8	82.6	16.3	54	5.6
COc1cc(Nc2ncc3c(C)nc(-c4cccc(Oc5ccccc5)c4)n3n2)cc(OC)c1OC	3.44	1.22	5.12	-0.4	0.45	2.04	2.37	0.75	3.13	0.34
COc1cc(Nc2ncc3c(C)nc(-c4cccc(C(F)(F)F)c4)n3n2)cc(OC)c1OC	3.91	2.45	4.96	0.7	6.83	3.13	20.8	6	28.8	2.35
CN(c1ccc(NC(=O)Nc2c(Cl)cccc2Cl)cc1)c1ccnc(Nc2cccc(CS(C)(=O)=O)c2)n1	0.63	1.67	-1.25	0.58	3.72	3.62	12.2	-0.54	2.62	0.7
Fc1ccc(-c2ncn(CCCN3CCOCC3)c2-c2ccncc2)cc1	0.86	0	-0.19	0.43	2.72	1.19	0.72	2.29	5.92	2.27
O=C(Nc1n[nH]c2nc(-c3ccco3)ccc12)C1CC1	1.22	-1.28	0.46	-0.24	2.61	3.24	6.79	-0.16	3.89	0.19
NS(=O)(=O)c1ccc(Nc2cc(-c3ccc(O)c(F)c3)n[nH]2)cc1	2.15	-3.13	4.18	10.9	51.7	53.3	78.9	59.9	86.9	9.52
CCc1nccc2c1nc(-c1nonc1N)n2CC	3.36	-0.55	1.97	1.84	2.9	2.75	4.67	1.55	3.62	1.31

SMILES	inhibition [1] [%]	inhibition [2] [%]	inhibition [3] [%]	inhibition [4] [%]	inhibition [5] [%]	inhibition [6] [%]	inhibition [7] [%]	inhibition [8] [%]	inhibition [9] [%]	inhibition [10] [%]
C#Cc1cccc(Nc2ncnc3ccc(OCCCCNCCS(C)(=O)=O)cc23)c1	1.61	-0.3	0.33	-2.94	-2.94	-1.15	-0.68	0.97	1.11	3.19
CCC(=O)Nc1ccc(C)c(-c2ccc(C(=O)NCC3CC3)cc2)c1	3.16	1.58	1.61	2.88	2.38	3.84	3.06	3.5	4.47	-1.57
CN1CCN(CCCNc2nc3ccc(Oc4ccc(NC(=O)Nc5cc(C(F)(F)F)ccc5F)cc4)cc3[nH]2)CC1	-2.41	-3.59	-4.66	-2.5	-3.79	-3.51	5.29	-2.32	-2.03	0.7
CCc1cccc(CC)c1/C=C/c1cncc(C(=O)NC)c1	5.11	2.87	4.99	-0.08	1.65	1.26	3.61	2.79	4.02	-0.92
CCN(CC)Cc1ccc(Nc2nccc(-c3cnn4ncccc34)n2)cc1	13.7	0.62	10.6	36.3	68.1	39.5	82.5	40.4	70.1	28.6
O=C1Nc2ccccc2/C1=C/Nc1ccc(-n2cncn2)cc1	8.25	2.62	5.16	1.97	10.6	2.39	13.3	6.28	22.2	7.69
c1ccc(-c2n[nH]cc2-c2ccnc(-c3ccc(OCCN4CCOCC4)cc3)c2)nc1	-2.28	-0.5	2.07	5.08	4.83	0.41	0.03	4.78	4.73	5.94
CS(=O)(=O)CCNCc1ccc(-c2ccc3ncnc(Nc4ccc(OCc5ccccc5)c(Br)c4)c3c2)o1	-0.24	-0.8	-2.02	-4.43	-2.83	-2.31	-1.03	-1.96	-0.05	-2.03
COc1cccc(/C=N/Nc2ncnc3c2cnn3-c2cccc(OC)c2)c1	3.85	2.41	1.09	1.12	4.16	1.78	5.08	2.49	3.83	-2.31
COc1ccc2cc(-c3c(-c4ccncc4)nc(-c4ccc(S(C)(=O)=O)cc4C)n3C)ccc2c1	4.03	3.31	2.13	1.11	1.69	2.79	-7.25	3.25	2.47	5.76
COC(=O)Nc1nc2ccc(Sc3ccc(NC(=O)Nc4cc(C(F)(F)F)ccc4F)cc3)cc2[nH]1	1.01	0.1	0.39	0.09	3.86	-0.08	6.71	0.48	0.81	-0.31
Cc1ccc(C(=O)NC(C)C)cc1-c1ccc(C(=O)NCC2CC2)cc1	-3.47	-2.79	-1.44	0.57	2.57	0.33	-0.04	-0.92	0.52	1.57
O=C(Nc1n[nH]c2cc(-c3ccccc3)ccc12)C1CC1	4.84	4.39	4.52	0.9	5.76	3.52	11.2	4.57	8.54	2.98
CS(=O)(=O)CCNCc1cc(-c2cc3c(Nc4ccc(OCc5cccc(F)c5)c(Cl)c4)ncnc3s2)cs1	4.61	3.07	1.92	2.55	0.45	3.05	1.47	1.9	4.94	-3.37
O=C(Nc1n[nH]c2nc(-c3ccc(O)cc3)c(Br)cc12)C1CC1	7.38	1.39	4.72	24.2	64.2	63.1	108	36.5	73	27.5
Cc1nnc(-c2ccc(C)c(-c3ccc(C(=O)NCc4ccc(Cl)cc4)cc3)c2)o1	1.06	-1.5	-0.65	-3.13	-1.46	-1.4	-2.99	0.91	0.03	4.6
c1ccc(Oc2ccc(Nc3ncc(-c4ccccc4)o3)cc2)cc1	2.07	-0.2	1.13	0.18	1.13	0.43	1.24	0.94	3.16	0.29

— ChEMBL document CHEMBL1961873, “Compounds: GSK PKIS; Assays: Nanosyn kinase panel” (2012)
